# Source: the supplement of paper PMC6555819
# How the values were obtained:
# Assay in all cases: PBM binding z-score (relative to random genomic background probes); higher = stronger binding; sequences stand for … in GC…GCGATTGACAGCGTAGAATGAAGG
# [1] = tested on: FXR:RXRa (NR concentration 270 nM, RXRa partner concentration 90 nM)
# Summary of the method: (§1)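 For binding z-scores, the reference was random background probes on custom Agilent 4×180K protein-binding microarrays. These arrays were incubated 1 h with ligand-free nuclear receptor dimers in PBS pH 7.4, 2% milk, 0.02% Triton X-100, 1 mM DTT, 0.2 mg/mL BSA and 0.4 mg/ml salmon testes DNA. Fluorescence was scanned after antibody detection of each partner (one per run) and regression-normalized.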
# [2] = tested on: LXRa:RXRa (NR concentration 270 nM, RXRa partner concentration 90 nM)
# Summary of the method: as §1
# [3] = tested on: LXRa homodimer (NR concentration 270 nM)
# Summary of the method: as §1
# [4] = tested on: LXRb:RXRa (NR concentration 270 nM, RXRa partner concentration 90 nM)
# Summary of the method: as §1
# [5] = tested on: LXRb homodimer (NR concentration 270 nM)
# Summary of the method: as §1
# [6] = tested on: PPARa:RXRa (NR concentration 270 nM, RXRa partner concentration 90 nM)
# Summary of the method: as §1
# [7] = tested on: PPARg:RXRa (NR concentration 180 nM, RXRa partner concentration 90 nM)
# Summary of the method: as §1
# [8] = tested on: PPARg:RXRa 270nM:90nM, anti-RXR (NR concentration 270 nM, RXRa partner concentration 90 nM)
# Summary of the method: as §1
# [9] = tested on: PPARg:RXRa 30nM:10nM, anti-RXR (NR concentration 30 nM, RXRa partner concentration 10 nM)
# Summary of the method: as §1
# [10] = tested on: PPARg:RXRa 90nM:30nM, anti-RXR (NR concentration 90 nM, RXRa partner concentration 30 nM)
# Summary of the method: as §1
Sequence,PBM binding z-score [1],PBM binding z-score [2],PBM binding z-score [3],PBM binding z-score [4],PBM binding z-score [5],PBM binding z-score [6],PBM binding z-score [7],PBM binding z-score [8],PBM binding z-score [9],PBM binding z-score [10]
TAGCCTAGGGCATGGGCCAGTATACCACGCGAAC,-0.362,-0.149,-0.378,-0.666,-1.19,-0.188,0.658,0.665,-0.115,0.0783
TCATATATGTAAACAGGTGAAAGTCCGTAAGTTA,0.999,1.09,0.211,1.51,0.115,1.84,1.67,2.97,3.81,3.19
CCTACTCGGCCAAGGTCATTGATCAGTCAAAGCA,3.57,3.69,2.12,3.18,0.93,3.52,1.32,2.35,0.335,1.69
CTACCAAGGTGAACGAGGTCGTTGATTACTATTC,1.79,1.81,0.142,2.09,-0.207,2.82,1.45,1.48,0.4,0.896
CCTAGCAGCCCAGGGTCACTCAAGCATTTCGCTT,2.06,1.93,-0.213,2.17,-0.762,2.99,0.0606,0.885,-0.586,0.325
CCGAGTAGCTTATGGGGCATTCAGGCAACGGTGA,-0.494,-0.536,-0.883,-0.715,-1.2,-0.234,-0.0289,-0.512,-0.765,-0.818
GATACAGGGTCAGCTAGAGGCCAGAGTCTGGAAA,4.63,2.79,-0.316,2.18,-0.91,4.47,3.57,3.41,0.796,2.27
CCTTCCGGGTCACTCCAGGTTATAGCATCGGAGT,4.29,7.37,1.67,5.1,0.22,4.38,4.22,4.36,1.22,3.15
CCTACTGGGCCATTCAGAGGTCATTGCTCATATG,2.76,4.37,6.67,3.6,0.398,3.57,1.99,2.92,0.777,2.16
AATACAGGGTCACTAGGCCAGTGTAGGTACGAAT,5.94,5.39,1.08,3.91,0.765,5.69,7.83,6.59,3.05,5.85
ACCGAAAGGTCGAGGTGAGTATAGAGAAAGGGAA,4.42,3.23,-0.000757,2.69,0.235,4.71,3.28,3.78,1.22,2.51
CCTCCTAGGTCATGGTCAGCTAATCTACAGTATG,3.85,2.79,0.804,2.24,0.0954,3.8,2.72,2.89,0.958,2.09
GCTAGTTGGTCAGTATAAGGTCACACACCGGTCG,3.04,2.87,3.48,2.64,0.601,3.23,1.38,2.09,0.612,1.37
CAAACTAGGTCACAGAGGTCAAAGACCGTGCGTA,7.36,6.53,6.56,5.93,1.73,6.52,10.5,8.43,6.84,8.38
TTAACAAGGTGAGCTGAGGTCGTTGATCCAACTC,1.71,1.21,-0.57,0.45,-0.886,1.72,0.604,0.987,0.415,0.24
GCTAGTTGGTCAGTACAAGGTCACACACCGGTCG,2.58,2.63,2.97,2.59,0.352,3.05,1.38,1.94,0.146,1.33
CCGACTGGGGCAAAGCTTACCATACTCAGTACGA,-0.466,-0.638,-0.547,-0.287,-0.784,0.592,1.53,2.52,0.444,2.26
CGTCCAAGGTCAAGGTCAGTGGAAGAGACTCGAA,7.57,5.46,1.22,4.68,0.505,5.89,6.29,6.3,2.6,5.24
ACTAGTTGGTCAACTGAGGTCACACACAATTCGG,4.03,4.75,3.24,3.99,0.711,4.31,3.06,3.01,0.826,2.8
TCTCGTAGATCAACAGGAGGTTAAGAAAGATCGA,0.345,1.09,-0.171,1,-0.667,1.13,-0.29,1.7,2.94,2.36
TCGAGTAGGTAAGGGGCATTCAGAATGGCGTCGA,-0.106,-0.02,-0.436,0.42,-0.693,0.747,0.463,1.71,1.19,1.41
ATCACTAGGTAAAAGTTCAGTGAATCCCGAGGAT,0.841,1.47,1.23,0.945,0.59,4.85,8.25,8.67,7.65,9.23
TATACAGGTTCAAAGGCCAGAGTACGAATGTCGA,3.17,4.13,2.06,2.27,1.19,3.41,2.89,3.54,1.9,2.88
TCATACAGGTAATACAGGTGAAAGTCGGCATCTA,0.813,1.42,0.615,1.31,0.285,1.88,0.982,2.34,3.85,3.1

Sequence,PBM binding z-score [1],PBM binding z-score [2],PBM binding z-score [3],PBM binding z-score [4],PBM binding z-score [5],PBM binding z-score [6],PBM binding z-score [7],PBM binding z-score [8],PBM binding z-score [9],PBM binding z-score [10]
CCGACTGGGGCATAGGGTTACCATAAGCCAGCCC,0.216,1.62,-0.605,0.389,-0.905,2.07,3.45,4.29,2.36,4
GCAGACAGGTGAAACGCCGGTAACTCAGGGTGGC,-0.365,-0.144,-0.611,-0.313,-0.77,0.601,0.303,-0.0478,-0.502,-0.552
GCGACTGGGGCAAAGCAGGTTAGCATAAGGTTGG,0.494,-0.573,-0.598,-0.43,-1.24,0.977,1.14,0.948,-0.509,0.412
CCTGCTATGTCAATGGTCAGCTAAAGCAGCTCGC,-0.419,-0.17,-0.882,-0.227,-0.272,-0.207,0.344,1.53,-0.198,0.923
GATGCTAGGTCAGGTTGGTCAGCTAACGGGTACG,1.5,1.03,-0.12,0.742,0.041,1.66,0.776,0.805,-0.511,0.0836
CCTACTGGGCCAAGAAAGGTCATTGATTCAGTGA,3.31,4.19,4.12,3.8,-0.225,4.33,2.63,3.17,0.919,2.35
ATCTCTAGGTAACCAAGTTAAGTGAATGCCGAAC,0.211,0.255,0.398,0.412,0.551,0.58,0.376,0.507,0.346,0.476
CCGACTGGGGCGAGGTTACCATAACGCACAGCCA,0.344,0.809,-0.212,0.84,-0.662,1.49,1.16,1.05,-0.243,0.417
CCTCGGAGGACAGAAGGTCAGAGCAGTCCGCTTT,1.47,1.7,0.116,1.25,-0.798,2.04,0.114,0.948,-0.57,0.201
CGAACTAGGGCATGAGTTGATAGCAAATGCCGAT,-0.0776,-0.357,-0.246,-0.279,-0.828,2.34,4.14,4.13,2.03,3.43
CCGACTGGGGCATAAGGTTGCCATAAGCCAGCCC,-0.333,-0.188,-0.75,-0.498,-1.17,0.636,0.999,1.81,-0.189,1.12
GATACAGGGTCAGCTAGATGCCAGAGTATGGAAA,5.08,2.66,-0.125,2.53,-0.514,4.79,4.08,3.48,0.884,2.4
GCGACTGGGGCATCAGCAGGTTACCGTAACTTAA,-0.346,-0.107,-0.365,0.443,-0.973,1.18,0.623,0.961,-0.441,-0.00586
CGTCCAAGGTCAGCAGGTCAGTGAAAGCGACGTG,5.62,4,0.313,3.11,-0.277,4.76,4.12,4.39,0.905,2.91
CCGACTGGGGCAAGGTAACCATAACGCACAGCCA,-0.249,-0.173,-0.437,-0.227,-0.817,0.552,1.47,1.14,-0.222,0.712
TCGAGTAGGTTACCAAGGGGGCATTCAGCTTTCT,1.44,4.34,0.768,4.55,6.02,2.95,1.48,3.04,2.18,2.74
TCATATAGGGAAACAGGTGAAAGTCCGTAAGTTA,1.01,1.04,0.121,1.11,-0.148,1.74,1.69,3.03,4.32,3.7
CCTCCAAGGTCAGCAGGTCAGTGAAAGCGACGTG,5.51,3.58,0.385,2.93,0.111,4.67,4.14,4.24,1.49,2.93
CAGACTAGGTCACCGGAAGGTCAAAGTCCGCATG,5.95,5.63,4.26,5.14,0.786,5.42,7.82,7.03,3.63,6.35
GGAATGAGGGCATTCGAGTTGATAGCATGGCGAT,1.71,2.3,-0.453,0.478,-0.43,2.13,1.46,1.52,0.439,1.05
GCTCCGAGGACAAGGTCAGAGCTTTGTCCGTAGA,1.79,1.33,-0.653,1.05,-1.37,2.23,0.168,1.15,-0.379,0.299
AGTCAAAGTGCACTAGGTAACGTAAGATTCAGCT,-0.308,-0.0298,-0.372,-0.0247,-0.424,1.85,3.36,3.28,1.04,1.89
CGTCAGAGTTCAACTAAGGTAACGTAAAGCACGC,6.8,5.7,3.39,3.95,1.39,4.78,3.46,3.98,1.19,2.53
CAAACTAGGTCACCGGAAGGTCCAAGTCCGCATG,4.24,3.41,0.716,2.42,0.547,5.28,8.9,7.31,5.06,7.02
